Results as given in PubChem BioAssay AID1159580 (chemical genetic matrix, 2015).
Hit rate of the full screen: of about 5,500 compounds, about 2,000 (36%) were called active. Another 18% or so got no clear call; they are omitted. The list shows a part of the results. Values without a mark were called inactive. Rule as the data show it: active = normalized growth mostly below about 0.91 (no sharp cut-off); inconclusive = no clear call, values can overlap the other calls; inactive = mostly above about 0.92.

Assay: chemical genetic growth profiling, strain panel (AID 1159580);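 also: tested at 20 µM; growth read once vehicle control cultures reached saturation at 30 °C; 1 = growth at the plate median or of vehicle wells; lower values mean less growth of the strain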
Conditions: growth OD

CCOC(=O)c1c(C)cc(O)c(C=O)c1O
normalized growth (S. cerevisiae deletion strains, locus YJR075W, strain HOC1, active compounds read low): 0.272 (active) | normalized growth (S. cerevisiae deletion strains, locus YKL009W, strain mrt4, active compounds read low): 0.446 (active) | normalized growth (S. cerevisiae deletion strains, locus YKL068W, active compounds read low): 0.799 (active) | normalized growth (S. cerevisiae deletion strains, locus YKL085W, strain MDH1 (second series), active compounds read low): 0.528 (active) | normalized growth (S. cerevisiae deletion strains, locus YKL085W, strain MDH1, active compounds read low): 0.528 (active) | normalized growth (S. cerevisiae deletion strains, locus YKL160W, strain elf1, active compounds read low): 0.655 (active) | normalized growth (S. cerevisiae deletion strains, locus YKL190W, strain CNB1, active compounds read low): 0.108 (active) | normalized growth (S. cerevisiae deletion strains, locus YKR001C, strain vps1, active compounds read low): 0.103 (active) | normalized growth (S. cerevisiae deletion strains, locus YKR026C, strain gcn3, active compounds read low): 0.823 (active) | normalized growth (S. cerevisiae deletion strains, locus YKR091W, strain srl3, active compounds read low): 0.851 (active) | normalized growth (S. cerevisiae deletion strains, locus YLL001W, strain dnm1, active compounds read low): 0.568 (active) | normalized growth (S. cerevisiae deletion strains, locus YLL026W, active compounds read low): 0.706 (active) | normalized growth (S. cerevisiae deletion strains, locus YLL041C, strain sdh2, active compounds read low): 0.823 (active) | normalized growth (S. cerevisiae deletion strains, locus YLR027C, strain aat2, active compounds read low): 0.593 (active) | normalized growth (S. cerevisiae deletion strains, locus YLR039C, strain RIC1, active compounds read low): 0.0958 (active) | normalized growth (S. cerevisiae deletion strains, locus YLR058C, strain SHM2, active compounds read low): 0.202 (active) | normalized growth (S. cerevisiae deletion strains, locus YLR102C, strain apc9, active compounds read low): 0.221 (active) | normalized growth (S. cerevisiae deletion strains, locus YLR113W, strain HOG1, active compounds read low): 0.157 (active) | normalized growth (S. cerevisiae deletion strains, locus YLR221C, strain rsa3, active compounds read low): 0.499 (active) | normalized growth (S. cerevisiae deletion strains, locus YLR258W, strain gsy2, active compounds read low): 0.681 (active) | normalized growth (S. cerevisiae deletion strains, locus YLR262C, strain YPT6 (second series), active compounds read low): 0.153 (active) | normalized growth (S. cerevisiae deletion strains, locus YLR262C, strain YPT6, active compounds read low): 0.113 (active) | normalized growth (S. cerevisiae deletion strains, locus YLR268W, strain sec22, active compounds read low): 0.091 (active) | normalized growth (S. cerevisiae deletion strains, locus YLR320W, strain mms22, active compounds read low): 0.292 (active) | normalized growth (S. cerevisiae deletion strains, locus YLR330W, strain CHS5, active compounds read low): 0.176 (active) | normalized growth (S. cerevisiae deletion strains, locus YLR342W, strain FKS1 (second series), active compounds read low): 0.159 (active) | normalized growth (S. cerevisiae deletion strains, locus YLR342W, strain FKS1, active compounds read low): 0.586 (active) | normalized growth (S. cerevisiae deletion strains, locus YLR357W, strain rsc2, active compounds read low): 0.772 (active) | normalized growth (S. cerevisiae deletion strains, locus YLR370C, strain arc18, active compounds read low): 0.656 (active) | normalized growth (S. cerevisiae deletion strains, locus YLR371W, strain rom2, active compounds read low): 0.158 (active) | normalized growth (S. cerevisiae deletion strains, locus YLR384C, strain iki3, active compounds read low): 0.718 (active) | normalized growth (S. cerevisiae deletion strains, locus YLR418C, strain cdc73, active compounds read low): 0.13 (active) | normalized growth (S. cerevisiae deletion strains, locus YML016C, strain PPZ1, active compounds read low): 0.344 (active) | normalized growth (S. cerevisiae deletion strains, locus YML032C, strain rad52, active compounds read low): 0.137 (active) | normalized growth (S. cerevisiae deletion strains, locus YML120C, strain ndi1, active compounds read low): 0.652 (active) | normalized growth (S. cerevisiae deletion strains, locus YML124C, strain tub3, active compounds read low): 0.262 (active) | normalized growth (S. cerevisiae deletion strains, locus YMR058W, strain fet3, active compounds read low): 0.0978 (active) | normalized growth (S. cerevisiae deletion strains, locus YMR078C, strain ctf18, active compounds read low): 0.112 (active) | normalized growth (S. cerevisiae deletion strains, locus YMR125W, strain sto1, active compounds read low): 0.673 (active) | normalized growth (S. cerevisiae deletion strains, locus YMR129W, active compounds read low): 0.722 (active) | normalized growth (S. cerevisiae deletion strains, locus YMR205C, strain PFK2, active compounds read low): 0.47 (active) | normalized growth (S. cerevisiae deletion strains, locus YMR223W, strain ubp8, active compounds read low): 0.2 (active) | normalized growth (S. cerevisiae deletion strains, locus YMR231W, strain pep5, active compounds read low): 0.311 (active) | normalized growth (S. cerevisiae deletion strains, locus YMR263W, strain SAP30, active compounds read low): 0.353 (active) | normalized growth (S. cerevisiae deletion strains, locus YMR307W, strain GAS1, active compounds read low): 0.133 (active) | normalized growth (S. cerevisiae deletion strains, locus YNL067W, strain RPL9B, active compounds read low): 0.201 (active) | normalized growth (S. cerevisiae deletion strains, locus YNL071W, strain lat1, active compounds read low): 0.248 (active) | normalized growth (S. cerevisiae deletion strains, locus YNL128W, strain TEP1, active compounds read low): 0.237 (active) | normalized growth (S. cerevisiae deletion strains, locus YNL153C, strain GIM3, active compounds read low): 0.205 (active) | normalized growth (S. cerevisiae deletion strains, locus YNL183C, strain NPR1, active compounds read low): 0.0359 (active) | normalized growth (S. cerevisiae deletion strains, locus YNL209W, strain ssb2, active compounds read low): 0.392 (active) | normalized growth (S. cerevisiae deletion strains, locus YNL233W, strain BNI4, active compounds read low): 0.153 (active) | normalized growth (S. cerevisiae deletion strains, locus YNL248C, strain rpa49, active compounds read low): 0.635 (active) | normalized growth (S. cerevisiae deletion strains, locus YNL250W, strain rad50, active compounds read low): 0.514 (active) | normalized growth (S. cerevisiae deletion strains, locus YNL271C, strain bni1, active compounds read low): 0.347 (active) | normalized growth (S. cerevisiae deletion strains, locus YNL298W, strain CLA4, active compounds read low): 0.382 (active) | normalized growth (S. cerevisiae deletion strains, locus YNL307C, strain MCK1, active compounds read low): 0.0757 (active) | normalized growth (S. cerevisiae deletion strains, locus YNL322C, strain KRE1 (second series), active compounds read low): 0.797 (active) | normalized growth (S. cerevisiae deletion strains, locus YNL322C, strain KRE1, active compounds read low): 0.207 (active) | normalized growth (S. cerevisiae deletion strains, locus YNR049C, strain mso1, active compounds read low): 0.796 (active) | normalized growth (S. cerevisiae deletion strains, locus YNR052C, strain pop2, active compounds read low): 0.155 (active) | normalized growth (S. cerevisiae deletion strains, locus YOL006C, strain TOP1, active compounds read low): 0.137 (active) | normalized growth (S. cerevisiae deletion strains, locus YOL012C, strain htz1): 0.305 | normalized growth (S. cerevisiae deletion strains, locus YOL147C, strain pex11, active compounds read low): 0.0808 (active) | normalized growth (S. cerevisiae deletion strains, locus YOR001W, strain rrp6, active compounds read low): 0.604 (active) | normalized growth (S. cerevisiae deletion strains, locus YOR061W, strain CKA2, active compounds read low): 0.486 (active) | normalized growth (S. cerevisiae deletion strains, locus YOR069W, strain VPS5, active compounds read low): 0.255 (active) | normalized growth (S. cerevisiae deletion strains, locus YOR070C, strain gyp1, active compounds read low): 0.535 (active) | normalized growth (S. cerevisiae deletion strains, locus YOR080W, strain dia2, active compounds read low): 0.642 (active) | normalized growth (S. cerevisiae deletion strains, locus YOR083W, strain WHI5, active compounds read low): 0.674 (active) | normalized growth (S. cerevisiae deletion strains, locus YOR106W, strain vam3, active compounds read low): 0.358 (active) | normalized growth (S. cerevisiae deletion strains, locus YOR136W, strain idh2, active compounds read low): 0.267 (active) | normalized growth (S. cerevisiae deletion strains, locus YOR144C, strain elg1, active compounds read low): 0.136 (active) | normalized growth (S. cerevisiae deletion strains, locus YOR184W, strain ser1, active compounds read low): 0.0931 (active) | normalized growth (S. cerevisiae deletion strains, locus YOR231W, strain MKK1, active compounds read low): 0.142 (active) | normalized growth (S. cerevisiae deletion strains, locus YOR265W, strain rbl2, active compounds read low): 0.697 (active) | normalized growth (S. cerevisiae deletion strains, locus YOR270C, strain vph1, active compounds read low): 0.263 (active) | normalized growth (S. cerevisiae deletion strains, locus YOR290C, strain snf2, active compounds read low): 0.558 (active) | normalized growth (S. cerevisiae deletion strains, locus YOR316C, strain cot1, active compounds read low): 0.213 (active) | normalized growth (S. cerevisiae deletion strains, locus YPL051W, strain arl3, active compounds read low): 0.225 (active) | normalized growth (S. cerevisiae deletion strains, locus YPL055C, strain LGE1, active compounds read low): 0.171 (active) | normalized growth (S. cerevisiae deletion strains, locus YPL078C, strain atp4, active compounds read low): 0.558 (active) | normalized growth (S. cerevisiae deletion strains, locus YPL106C, strain sse1, active compounds read low): 0.708 (active) | normalized growth (S. cerevisiae deletion strains, locus YPL240C, strain hsp82, active compounds read low): 0.75 (active) | normalized growth (S. cerevisiae deletion strains, locus YPL241C, strain CIN2, active compounds read low): 0.224 (active) | normalized growth (S. cerevisiae deletion strains, locus YPL256C, strain CLN2, active compounds read low): 0.15 (active) | normalized growth (S. cerevisiae deletion strains, locus YPR119W, strain clb2, active compounds read low): 0.164 (active) | normalized growth (S. cerevisiae deletion strains, locus YPR141C, strain kar3, active compounds read low): 0.704 (active) | normalized growth (S. cerevisiae deletion strains, locus YPR163C, strain tif3, active compounds read low): 0.0943 (active) | normalized growth (S. cerevisiae deletion strains, locus YPR167C, strain met16, active compounds read low): 0.252 (active) | normalized growth (S. cerevisiae deletion strains, strain wtn01, active compounds read low): 0.166 (active) | normalized growth (S. cerevisiae strains, strain wild type, active compounds read low): 0.162 (active)
